According to PubChem BioAssay (EPA / NIEHS):
Inconclusive results are not listed. Active and inactive are the calls of the source. The calls were made as follows: active = hit-call score of the fitted dose curve at least 0.9, where 1 is the maximum; inconclusive = response in the unintended direction; inactive = score below 0.9.

Key:
[1] = Tanguay_ZF_120hpf_MORT_legacy: (Legacy) Oregon State University Tanguay Lab 120 Hour Post-fertilization zebrafish Assay for Mortality (AID 2283633);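 as to AC50: fitted as increase in binary mortality versus DMSO negative control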
Procedure, shortened: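 Mortality endpoint from a multiplexed whole-embryo zebrafish screen. Dechorionated wild-type embryos received compound at 6 hpf and remained under static exposure at 28C until 120 hpf, with death noted as a present/absent call.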

[2] = Tanguay_ZF_120hpf_YSE_legacy: (Legacy) Oregon State University Tanguay Lab 120 Hour Post-fertilization zebrafish Assay for Yolk Sac Edema (AID 2283634)
Procedure, shortened: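 Readout: presence or absence of yolk sac edema at 120 hpf, fitted upward against DMSO controls. Exposure ran statically from 6 hpf in dechorionated embryos kept at 28C.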

[3] = Tanguay_ZF_120hpf_EYE_legacy: (Legacy) Oregon State University Tanguay Lab 120 Hour Post-fertilization zebrafish Assay for Eye Malformation (AID 2283636);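 also: binary presence or absence of eye malformation scored by brightfield in 120 hpf larvae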
Procedure, shortened: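 5D wild-type embryos, pronase-dechorionated at 4 hpf; static exposure 6–120 hpf, 28C, dark; DMSO 0.64% final; 5uM trimethyltin chloride positive control. Binary eye-defect scoring at 120 hpf; dead embryos not scored.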

[4] = Tanguay_ZF_120hpf_SNOU_legacy: (Legacy) Oregon State University Tanguay Lab 120 Hour Post-fertilization zebrafish Assay for Snout Malformation (AID 2283637)
Procedure, shortened: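 Binary brightfield scoring of snout malformation at 120 hpf. Dechorionated 5D wild-type embryos, one per well, static exposure from 6 hpf at 28C, sealed and dark; final DMSO 0.64% (vol/vol), DMSO as baseline; 5uM trimethyltin chloride positive control.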

[5] = Tanguay_ZF_120hpf_JAW_legacy: (Legacy) Oregon State University Tanguay Lab 120 Hour Post-fertilization zebrafish Assay for Jaw Malformation (AID 2283638)
Procedure, shortened: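 Static waterborne exposure of dechorionated wild-type (Tropical 5D) zebrafish from 6 to 120 hpf at 28C, 0.64% DMSO vehicle; 5uM trimethyltin chloride served as positive control. Jaw morphology recorded as binary at 120 hpf.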

[6] = Tanguay_ZF_120hpf_OTIC_legacy: (Legacy) Oregon State University Tanguay Lab 120 Hour Post-fertilization zebrafish Assay for Otic Vesicle Malformation (AID 2283639)
Procedure, shortened: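 Statically exposed wild-type 5D zebrafish embryos, kept sealed and dark at 28C through 120 hours post fertilization, were examined by brightfield microscopy for otic vesicle defects. Responses were recorded as present or absent and analysed relative to DMSO.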

[7] = Tanguay_ZF_120hpf_BRAI_legacy: (Legacy) Oregon State University Tanguay Lab 120 Hour Post-fertilization zebrafish Assay for Brain Malformation (AID 2283641)
Procedure, shortened: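 Brain malformation in Tropical 5D zebrafish was recorded as a binary endpoint after static compound exposure from early development to 120 hpf at 28C. Activity was analysed against DMSO as negative control.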

[8] = Tanguay_ZF_120hpf_SOMI_legacy: (Legacy) Oregon State University Tanguay Lab 120 Hour Post-fertilization zebrafish Assay for Somite Malformation (AID 2283647)
Procedure, shortened: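 5D WT zebrafish; chorion removed 4 hpf; 1 embryo/well from 6 hpf; static exposure to 120 hpf, 28C, 0.64% DMSO final. Endpoint: somite malformation, binary, brightfield. Mortality excluded.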

[9] = Tanguay_ZF_120hpf_CFIN_legacy: (Legacy) Oregon State University Tanguay Lab 120 Hour Post-fertilization zebrafish Assay for Caudal Fin Malformation (AID 2283649)
Procedure, shortened: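 Embryos were collected from Tropical 5D wild-type adults and dechorionated at 4 hpf. At 6 hpf each was exposed, one per well, at 0.64% DMSO and 28C. At 120 hpf fin morphology was scored; dead embryos were excluded.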

[10] = Tanguay_ZF_120hpf_PIG_legacy: (Legacy) Oregon State University Tanguay Lab 120 Hour Post-fertilization zebrafish Assay for Pigmentation Malformation (AID 2283650)
Procedure, shortened: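 Brightfield scoring of pigmentation malformation at 120 hpf, recorded as binary present/absent per larva. Exposure: dechorionated 5D wild-type embryos, one per well, static from 6 hpf at 28C, final DMSO 0.64% (vol/vol). Dead embryos not scored.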

[11] = Tanguay_ZF_120hpf_CIRC_legacy: (Legacy) Oregon State University Tanguay Lab 120 Hour Post-fertilization zebrafish Assay for Circulatory Malformation (AID 2283651)
Procedure, shortened: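 Embryos are dechorionated at 4 hpf, plated one per well at 6 hpf, then held under static exposure at 28C until 120 hpf. Malformations are recorded as binary calls; mortality excludes other endpoints.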

[12] = Tanguay_ZF_120hpf_PE_legacy: (Legacy) Oregon State University Tanguay Lab 120 Hour Post-fertilization zebrafish Assay for Pericardial Edema (AID 2283640)
Procedure, shortened: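 Read-out is the presence or absence of pericardial edema at 120 hpf under brightfield, with gain of signal fitted against DMSO controls. Larvae (5D wild-type) were statically exposed at 28C with 0.64% final DMSO.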

[13] = Tanguay_ZF_120hpf_PFIN_legacy: (Legacy) Oregon State University Tanguay Lab 120 Hour Post-fertilization zebrafish Assay for Pectoral Fin Malformation (AID 2283648);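 also: each larva judged yes or no for fin defect by brightfield with dead larvae skipped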
Procedure, shortened: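 Binary pectoral fin malformation call at 120 hpf by brightfield microscopy; 5D wild-type zebrafish, chorion removed at 4 hpf, one embryo per well from 6 hpf, static exposure at 28C; DMSO (0.64% final) as baseline.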

[14] = Tanguay_ZF_120hpf_AXIS_legacy: (Legacy) Oregon State University Tanguay Lab 120 Hour Post-fertilization zebrafish Assay for Body Axis Malformation (AID 2283635)
Procedure, shortened: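 Static 6–120 hpf chemical exposure of dechorionated wild-type 5D zebrafish, one per well at 28C; morphology endpoint scored binary at 120 hpf relative to DMSO control.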

Measured: AC50

CC(COCC(C)OC(=O)c1ccccc1)OC(=O)c1ccccc1 (stereo unspecified)
not listed: [12] | [13] | [14]
inactive: all other assays above

Cc1ccc(-c2cc(C(F)(F)F)nn2-c2ccc(S(N)(=O)=O)cc2)cc1
not listed: [6] | [8] | [14]
inactive: all other assays above

CSc1ccc(Oc2ccc(S(N)(=O)=O)cc2CN(C)C)cc1C
not listed: [10] | [14]
inactive: all other assays above

N[C@@H](Cc1c[nH]c2ccccc12)C(=O)O
not listed: [4] | [7] | [12] | [14]
inactive: all other assays above

O=C1NC(=O)C(c2ccccc2)(c2ccccc2)N1
not listed: [14]
inactive: all other assays above

CCCCOC(=O)CCCCC(=O)OCCCC
not listed: [3] | [5] | [11] | [14]
inactive: all other assays above

CC(C)c1cccc(C(C)C)c1
not listed: [2] | [4] | [8] | [13] | [14]
inactive: all other assays above

CC(=O)OC1CC(C)OC(C)O1 (stereo unspecified)
not listed: [6]
inactive: all other assays above

C/C=C/c1ccc(OC)cc1
not listed: [11] | [14]
inactive: all other assays above

CC(C)OC(=O)C(C)(C)Oc1ccc(C(=O)c2ccc(Cl)cc2)cc1
inactive: [1] | [3] | [6] | [12] | [9] | [10] | [11]

CC(C)NCC(O)c1ccc(O)c(O)c1 (stereo unspecified)
not listed: [8] | [13] | [14]
inactive: all other assays above

Cc1cn([C@H]2C=C[C@@H](CO)O2)c(=O)[nH]c1=O
not listed: [9] | [10]
inactive: all other assays above

O=Cc1ccccc1C=O
active: [1] 4.42 µM
not listed: [5] | [13]
inactive: all other assays above

CC(=O)O[C@]1(C(C)=O)CC[C@H]2[C@@H]3C=C(Cl)C4=CC(=O)[C@@H]5C[C@@H]5[C@]4(C)[C@H]3CC[C@@]21C
not listed: [13]
inactive: all other assays above
